The values that follow come from PubChem BioAssay (NCI).

About 83,000 compounds went through this panel and 20% of them were active in at least one assay; those are over-represented in the sample as a whole.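 The endpoint reported here, percent growth, reads 100 for growth as untreated, 0 for no net growth and -100 for all cells dead.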 A number with no mark means an inactive call. Calls of active or inactive are those of the source. How the source made its calls: active means growth percent below 10; inactive means the rest.

Test in all cases: NCI-60 one-dose screen, 48 h (100 = growth as untreated, 0 = no growth, -100 = all killed)
In one assay the test system is SK-MEL-2 melanoma. As to conditions: 10 µM unless noted.
In the next assay the test system is EKVX NSCLC. The settings on record: 10 µM unless noted.
Another assay relates to SN12C renal. As to conditions: 10 µM unless noted.
For the next assay, the system named is UO-31 renal. The settings on record: 10 µM unless noted.
For a further assay, the system named is TK-10 renal. As to conditions: 10 µM unless noted.
In the next assay the test system is ACHN renal. The settings on record: 10 µM unless noted.
Another assay concerns CAKI-1 renal. As to conditions: 10 µM unless noted.
The subject of a further assay is A498 renal. The settings on record: 10 µM unless noted.
For the next assay, the system named is CCRF-CEM leukemia. The settings on record: 10 µM unless noted.
The next assay concerns MOLT-4 leukemia. The settings on record: 10 µM unless noted.
Another assay concerns SR leukemia. The settings on record: 10 µM unless noted.
The next assay has as its system RPMI-8226 leukemia. The settings on record: 10 µM unless noted.
In the next assay the test system is OVCAR-8 ovarian. As to conditions: 10 µM unless noted.
The subject of the next assay is OVCAR-5 ovarian. The settings on record: 10 µM unless noted.
A further assay concerns OVCAR-4 ovarian. The settings on record: 10 µM unless noted.
A further assay deals with SK-OV-3 ovarian. As to conditions: 10 µM unless noted.
Another assay deals with OVCAR-3 ovarian. As to conditions: 10 µM unless noted.
For a further assay, the system named is HS 578T breast. As to conditions: 10 µM.
In the next assay the test system is NCI/ADR-RES ovarian. As to conditions: 10 µM unless noted.
Another assay has as its system IGROV1 ovarian. The settings on record: 10 µM unless noted.

As for `COc1c(B(O)O)cccc1-c1nc2c(F)cc3n[nH]c(C)c3c2c2c1CCCC2`, the growth in the assay on SK-MEL-2 melanoma is -10.3% (active); with EKVX NSCLC, 34.8%; with SN12C renal, 19.3%; in the assay on UO-31 renal it was -2.78% (active); with TK-10 renal, -2.49% (active); in the assay with ACHN renal, 8.08% (active). In addition, the growth is 0.215% (active) in the assay on CAKI-1 renal; -53.6% (active) in the assay with A498 renal; 17.7% with CCRF-CEM leukemia; 28.7% with MOLT-4 leukemia; 42% in the assay with SR leukemia; 6.03% (active) with RPMI-8226 leukemia. The growth in the assay with OVCAR-8 ovarian was 17.3%; with OVCAR-5 ovarian, 8.74% (active); with OVCAR-4 ovarian, 43.7%; with SK-OV-3 ovarian it was -1.49% (active); with OVCAR-3 ovarian, 9.19% (active); in the assay on HS 578T breast, 9.55% (active). In addition, the growth in the assay with NCI/ADR-RES ovarian was 36.4%.

With `Fc1ccc2c(CN3CCO[C@H](COc4cccc(Cl)c4)C3)c[nH]c2c1`, the growth with SK-MEL-2 melanoma is 71.1%; with EKVX NSCLC, 74.3%; in the assay with SN12C renal, 49.1%; in the assay on UO-31 renal, 51.4%; in the assay on TK-10 renal, 22.1%; with ACHN renal it was 46.8%. The growth in the assay with CAKI-1 renal was 65.3%; in the assay on A498 renal it was 53.9%; with CCRF-CEM leukemia it was 38.5%; in the assay with MOLT-4 leukemia, 25.9%; in the assay on SR leukemia it was 37.3%; with RPMI-8226 leukemia, 12.5%. The growth in the assay on OVCAR-8 ovarian is 33.3%; in the assay with OVCAR-5 ovarian, 85.8%; in the assay with OVCAR-4 ovarian it was 71.2%; in the assay with SK-OV-3 ovarian, 85.7%; with OVCAR-3 ovarian, 36.7%; in the assay on HS 578T breast, 64.8%. For the same compound, the growth in the assay on NCI/ADR-RES ovarian is 47.3%.

As for `Cc1cc(NC(=O)c2ccc(N)cc2)ccc1N=Nc1ccc2cc(S(=O)(=O)O)cc(S(=O)(=O)O)c2c1`, the growth with SK-MEL-2 melanoma was 121%; in the assay with EKVX NSCLC, 99.9%; in the assay with SN12C renal, 109%; in the assay with UO-31 renal it was 101%; with TK-10 renal, 97.9%; in the assay on ACHN renal it was 95.2%. For the same compound, the growth in the assay with CAKI-1 renal is 91.5%; with A498 renal, 90.6%; with CCRF-CEM leukemia it was 87.1%; in the assay with MOLT-4 leukemia, 112%; in the assay with SR leukemia, 107%; in the assay with RPMI-8226 leukemia it was 94%. In addition, the growth in the assay with OVCAR-8 ovarian was 107%; in the assay on OVCAR-5 ovarian it was 98.7%; in the assay with OVCAR-4 ovarian, 117%; in the assay on SK-OV-3 ovarian it was 103%; with IGROV1 ovarian it was 102%; in the assay with HS 578T breast, 110%. Further, the growth in the assay with NCI/ADR-RES ovarian is 108%.

For the compound `Fc1[nH]nc2ccc([C@@H]3Nc4ccc5[nH]ncc5c4[C@H]4C5CCC(C5)[C@@H]34)cc12` (stereo partly specified), the growth in the assay on SK-MEL-2 melanoma is 33.1%; in the assay with EKVX NSCLC, 36.1%; in the assay with SN12C renal it was 46.1%; in the assay on UO-31 renal, 51.3%; in the assay with TK-10 renal, 42.4%; with ACHN renal, 43.7%. The growth is 32.6% in the assay with CAKI-1 renal; -12.4% (active) in the assay with A498 renal; 18% in the assay with CCRF-CEM leukemia; 21.2% with MOLT-4 leukemia; 42% with SR leukemia; 18.2% with RPMI-8226 leukemia. Also, the growth with OVCAR-8 ovarian was 40%; in the assay on OVCAR-5 ovarian, 54.3%; with OVCAR-4 ovarian it was 54.6%; in the assay on SK-OV-3 ovarian it was 39.7%; in the assay with IGROV1 ovarian, 43.1%; with OVCAR-3 ovarian, 1.83% (active). The growth in the assay with NCI/ADR-RES ovarian was 15.2%.

As to `Cc1cc(C#Cc2ccccc2)ccc1-n1c(/C=C/c2ccc(F)cc2)nc2ccccc2c1=O`, the growth in the assay on SK-MEL-2 melanoma was 71%; in the assay with EKVX NSCLC, 46.5%; with SN12C renal, 73%; with UO-31 renal it was 36.2%; in the assay on TK-10 renal, 94.4%; in the assay on ACHN renal, 78.6%. The growth in the assay with CAKI-1 renal was 55.2%; in the assay with A498 renal it was 94.1%; with CCRF-CEM leukemia it was 74.3%; with MOLT-4 leukemia it was 44.7%; with SR leukemia it was 64.8%; in the assay on RPMI-8226 leukemia, 25.6%. In addition, the growth in the assay on OVCAR-8 ovarian was 90.6%; in the assay with OVCAR-5 ovarian, 106%; with OVCAR-4 ovarian, 57.6%; in the assay with SK-OV-3 ovarian, 89.9%; with HS 578T breast, 93.3%; in the assay with NCI/ADR-RES ovarian, 83.3%.

As for `COc1ccc2[nH]c(O)c(/C=c3/ccc4c(c3)N=C(c3ccc(F)cc3)N=4)c2c1`, the growth in the assay with SK-MEL-2 melanoma is 110%; with EKVX NSCLC it was 80.4%; in the assay on SN12C renal, 50.2%; in the assay on UO-31 renal, 63.2%; in the assay on TK-10 renal, 116%; in the assay on ACHN renal it was 31.2%. Besides, the growth with CAKI-1 renal is 20.1%; with A498 renal it was 92.9%; with CCRF-CEM leukemia, 42.5%; in the assay with MOLT-4 leukemia it was 67.7%; with SR leukemia it was 59.8%; with RPMI-8226 leukemia, 76.5%. For the same compound, the growth in the assay on OVCAR-8 ovarian is 76.9%; with OVCAR-5 ovarian, 113%; in the assay on OVCAR-4 ovarian, -38.2% (active); in the assay on SK-OV-3 ovarian, 62.9%; with IGROV1 ovarian, -7.41% (active); in the assay on OVCAR-3 ovarian, 75.3%. The growth in the assay with NCI/ADR-RES ovarian is 75.2%.

Regarding `Nc1nc2ccc([C@@H]3Nc4ccc5[nH]ncc5c4[C@H]4[C@H]5CCC(C5)[C@H]43)cc2s1`, the growth in the assay with SK-MEL-2 melanoma is -1.54% (active); in the assay on EKVX NSCLC it was 16.2%; in the assay with SN12C renal, 11.4%; in the assay on UO-31 renal, 30.4%; in the assay with TK-10 renal, 46.3%; with ACHN renal, 29.7%. Further, the growth in the assay with CAKI-1 renal is 29.8%; in the assay on A498 renal, -2.86% (active); with CCRF-CEM leukemia it was 21.2%; in the assay on MOLT-4 leukemia it was 7.02% (active); in the assay with SR leukemia, 51.1%; with RPMI-8226 leukemia, 19.5%. In addition, the growth in the assay on OVCAR-8 ovarian was 37.5%; with OVCAR-5 ovarian it was 21.3%; in the assay with OVCAR-4 ovarian, 14.4%; in the assay on SK-OV-3 ovarian, -17.5% (active); in the assay with IGROV1 ovarian it was 33.3%; with OVCAR-3 ovarian, -6.66% (active). Moreover, the growth in the assay with NCI/ADR-RES ovarian is 17.4%.

Consider `CN(C)c1ccc(Nc2c3ccccc3nc3ccccc23)cc1`, for which the growth with SK-MEL-2 melanoma was 40.1%; in the assay on EKVX NSCLC it was 19.1%; with SN12C renal it was 16.4%; with UO-31 renal, -31% (active); in the assay on TK-10 renal, 34.1%; in the assay with ACHN renal it was -18.8% (active). In addition, the growth in the assay with CAKI-1 renal is -13.5% (active); in the assay on A498 renal it was 14.2%; with CCRF-CEM leukemia, 19.9%; in the assay with MOLT-4 leukemia, 6.01% (active); with SR leukemia, -8.36% (active); in the assay with RPMI-8226 leukemia, 17.2%. The growth with OVCAR-8 ovarian was 23.5%; in the assay on OVCAR-5 ovarian it was 43.7%; in the assay with OVCAR-4 ovarian it was 1.57% (active); with SK-OV-3 ovarian it was 22%; in the assay on OVCAR-3 ovarian, -11.7% (active); in the assay on HS 578T breast, 25.2%. Further, in the assay on NCI/ADR-RES ovarian, the growth is 12.5%.
